We go through eight compounds from PubChem BioAssay (NCI).

About 83,000 compounds went through this panel and 20% of them were active in at least one assay; those are over-represented in the sample as a whole.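 Cells were grown in 96-well plates and exposed to the test compound at a single concentration for 48 hours; results are reported as percent growth, with values below 10 considered active.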 Values without a mark were called inactive. Active and inactive are the calls of the source.

What all share (assay): NCI-60 one-dose screen, 48 h (100 = growth as untreated, 0 = no growth, -100 = all killed)
What all share (details): 10 µM unless noted

Assay [1] has as its system SR leukemia.
Assay [2] concerns RPMI-8226 leukemia.
For assay [3], the system named is OVCAR-8 ovarian.
In assay [4] the test system is OVCAR-5 ovarian.
Assay [5] concerns OVCAR-4 ovarian.
Assay [6] concerns SK-OV-3 ovarian.
The test system of assay [7] is IGROV1 ovarian.
Assay [8] deals with OVCAR-3 ovarian.
The test system of assay [9] is HS 578T breast.
In assay [10] the test system is NCI/ADR-RES ovarian.
The subject of assay [11] is T-47D breast.
The subject of assay [12] is BT-549 breast.
Assay [13] deals with MDA-MB-435 melanoma.
In assay [14] the test system is SW-620 colon.
Assay [15] deals with MCF7 breast.
Assay [16] deals with HCT-116 colon.
Assay [17] deals with HCC-2998 colon.
For assay [18], the system named is KM12 colon.

As for `COC(=O)[C@]12CC[C@@H](C)[C@H](C)[C@@H]1C1=CC(=O)[C@@H]3[C@@]4(C)C[C@@H](O)[C@H](O)[C@@]5(C)COC(=C45)C[C@@]3(C)[C@]1(C)CC2`, the growth in assay [1] is 7.5% (active); in [2] it was 51.2%; in assay [3], 61.4%; in assay [4], 95.9%; in assay [5] it was 63%; in [6] it was 83.9%. For the same compound, the growth in assay [7] was 47.6%; in assay [8], 48.3%; in [9], 49.7%; in assay [10], 20.8%; in assay [11] it was 51.2%; in assay [12], 53.9%. Besides, the growth in assay [13] is -11.3% (active); in [14] it was 33.3%; in assay [15] it was 28.5%; in [16], 53.2%; in assay [17], 69.2%; in assay [18], 34.6%.
Regarding `CCN(CC)C(=O)CCCCCn1c2ccccc2c2c3c(c4c5ccccc5[nH]c4c21)C(=O)N(O)C3=O`, the growth in [1] is 5.8% (active); in assay [2], 16.1%; in assay [3] it was 20.8%; in assay [4], 104%; in assay [5], 56.6%; in assay [6] it was 79.5%. Also, the growth was 27.6% in [7]; 46.5% in assay [8]; 71.1% in assay [9]; 12.7% in [10]; 28.2% in [11]; 56.8% in assay [12]. In addition, the growth in [13] is 25.3%; in [14], 70.1%; in assay [15], 18.5%; in [16], 37.8%; in [17], 44%; in assay [18], 30.8%.
On to `Cc1ccc(/C=C(\C#N)c2cc3ccccc3n2C)cc1`, for which the growth is 25.2% in [1]; 14% in [2]; 38.9% in [3]; 38.7% in assay [4]; 61% in [5]; 67.8% in assay [6]. In addition, the growth in assay [7] is 30.5%; in assay [8], -12.6% (active); in assay [9], 34.1%; in assay [10] it was -2.11% (active); in assay [11], 54.9%; in assay [12], 0.46% (active). Also, the growth is -1.88% (active) in assay [13]; 31.8% in assay [14]; 18.4% in assay [15]; 16.2% in [16]; 17.4% in [17]; 22.3% in assay [18].
Take `Cc1cc(Cl)nc(N(CCCNc2ccnc3cc(Cl)ccc23)Cc2ccco2)n1`: the growth is -13.7% (active) in assay [1]; -28.9% (active) in assay [2]; 14.5% in [3]; 31.9% in assay [4]; 32% in assay [5]; 40.8% in assay [6]. Besides, the growth is 15.3% in assay [7]; 35.7% in assay [8]; 58.8% in [9]; 5.99% (active) in assay [10]; 3.69% (active) in assay [11]; 8.06% (active) in assay [12]. In addition, the growth in assay [13] is 22.8%; in assay [14] it was 20%; in assay [15] it was 12.2%; in assay [16], 3.68% (active); in assay [17] it was 22%; in assay [18], 22.4%.
Turning to `COc1ccc2c(c1)c(-c1nc(-c3c[nH]c4ncccc34)cs1)cn2CCN`, the growth in [1] is 0.217% (active); in assay [2] it was 52.7%; in assay [3], 70.5%; in assay [4], 88.6%; in [5], 57.1%; in assay [6] it was 60.7%. The growth in [7] is 30.4%; in assay [8], 70.5%; in [9], 62.3%; in assay [10], 84.1%; in assay [11] it was 25.7%; in [12], 88.2%. Besides, the growth in assay [13] is 68.9%; in assay [14] it was 55.3%; in assay [15] it was 36.5%; in [16] it was 53.5%; in assay [17], 94.9%; in [18] it was 24.4%.
`COc1cccc(-c2nn(-c3ccccc3)cc2-c2ccnc(NCCCNS(=O)(=O)c3cccc(F)c3)c2)c1`: the growth in assay [1] was -7.52% (active); in assay [2], 14.3%; in [3], 12.1%; in assay [4], 61.3%; in assay [5] it was 34%; in assay [6] it was 40.9%. In addition, the growth in assay [7] is 29.6%; in assay [8], 46.5%; in assay [9], 32%; in assay [10], 12.7%; in assay [11] it was -1.01% (active); in assay [12], 24.3%. In addition, the growth in [13] is 22.4%; in [14] it was 39.9%; in assay [15], 16%; in assay [16] it was 18.4%; in assay [17], 11.7%; in assay [18], 24.5%.
In the case of `c1cc(N2CCCC2)c2nc(-c3[nH]ncc3Nc3ncnc4[nH]ccc34)[nH]c2c1`, the growth in [1] is 5.49% (active); in assay [2] it was -7.49% (active); in assay [3] it was 1.75% (active); in assay [4], -9.59% (active); in assay [5], -13.6% (active); in assay [6], -8.07% (active). Also, the growth in [7] is -17.9% (active); in [8], -14% (active); in [9], -4.25% (active); in [10], -21.1% (active); in [11], 0.99% (active); in [12], -37% (active). Also, the growth was -80.8% (active) in [13]; 2.01% (active) in [14]; -23% (active) in assay [15]; -9.45% (active) in [16]; -30.4% (active) in assay [17]; -20.4% (active) in assay [18].
For `N#Cc1c(-c2ccco2)nc2c(c(-c3ccccc3)nn2-c2ccccc2)c1-c1ccc(O)cc1`, the growth in assay [1] is 19.7%; in assay [2], 55.3%; in assay [3] it was 55.2%; in assay [4] it was 93.4%; in assay [5] it was 77.7%; in assay [6] it was 46.4%. For the same compound, the growth in assay [7] is 84.2%; in [8], 86%; in assay [9], 53.8%; in assay [10], 76.4%; in assay [11], 18.5%; in [12] it was 64.7%. Besides, the growth in assay [13] is 62.1%; in assay [14] it was 48%; in assay [15], 47.3%; in [16] it was 36.9%; in assay [17], 91.5%; in [18], 43%.
